# Out of some 290,000 compounds screened, about 890 (0.31%) were called active. No stated cut-off is given here; in the data, active means inhibition mostly above about 52% (no sharp cut-off); inactive means mostly below about 76%. The list comes from a sample in which actives are over-represented; it also holds similar structures and randomly drawn compounds.
# Assay: inhibitors of HIV fusion peptide binding, primary screen, biochemical, uHTS, fluorescence dequenching (AID 1986)
# Settings: cell-free peptide binding, 30 min, stronger effect = higher value
# [1] = measured here: repeat confirmation average inhibition, at 18.6 µM
Structure (SMILES),inhibition (at 20 µM),inhibition [1]
Cc1oc2cc([N+](=O)[O-])c(O)c([N+](=O)[O-])c2c1C(=O)c1ccc(Br)cc1,51% (active),–
CCOc1ccc(-c2nn(-c3ccccc3)cc2/C=C2\SC(=S)N(C3CCS(=O)(=O)C3)C2=O)cc1 (configuration not stated),78.9% (active),85%
CSc1nc(-c2ccco2)cc(-c2ccccc2)c1C#N,-1.1% (inactive),–
O=C(O)/C=C/c1ccc([N+](=O)[O-])o1,5.1% (inactive),–
CC(C)(C)c1ccc(C(=O)Nc2cccc3ncccc23)cc1,62% (active),65.1%
Cc1cc(N2CCOCC2)n2nc(C(F)(F)F)c(-c3ccccc3)c2n1,0.1% (inactive),–
O=[N+]([O-])c1sccc1CS(=O)(=O)c1ccccc1,-1.5% (inactive),–
CCN1CCN(Cc2c(O)ccc3c2O/C(=C\c2ccccc2)C3=O)CC1,67.8% (inactive),22.1%
O=C(CCN1C(=O)/C(=C/c2ccc(Cl)cc2)SC1=S)Nc1cccc(C(=O)O)c1,62.4% (inactive),2.3%
Nc1ccc2c3c(cccc13)C(=O)N(c1ccccc1)C2=O,142% (inactive),–
Cc1[nH]n(-c2ncc(-c3ccccc3)s2)c(=O)c1C(c1ccc(Br)cc1)C(C#N)C#N (configuration not stated),57.3% (inactive),40.9%
COc1cc(/C=C2\S/C(=N/S(=O)(=O)c3ccccc3)NC2=O)c([N+](=O)[O-])cc1OC,59.3% (inactive),33.8%
CC(C)(C)OC(=O)N1CCC(c2c(C(=O)NC3CC3)cnn2-c2ccc(Cl)cc2)CC1,3.6% (inactive),–
N/C(=N\NC(=O)c1cccs1)c1cc2cc(Cl)ccc2oc1=O,2.7% (inactive),–
Nc1c(-c2cccc(Cl)c2)cnn1-c1ccccc1,-1.8% (inactive),–
O=c1c2c([nH]n1-c1ccccc1)CCSC2,3.5% (inactive),–
CCCn1nc([N+](=O)[O-])c(C(C#N)c2nc3ccccc3s2)c(Cl)c1=O (configuration not stated),52.4% (inactive),39.3%
O=S(=O)(O)c1cccc2c(N=Nc3ccc(O)c4ncccc34)cccc12,64.9% (active),–
COc1cccc(-c2noc(CCCC(=O)Nc3ccc(C(N)=O)cc3)n2)c1,0.5% (inactive),–
O=C(NC1CCCC1)C(c1ccncc1)N(C(=O)c1csnn1)c1ccc(F)cc1 (configuration not stated),0.5% (inactive),–
CSc1nnc(-c2ccccc2N=Cc2c(C)[nH]n(-c3ccccc3)c2=O)c(=O)[nH]1,6% (inactive),–
O=C1/C(=C\c2ccco2)SC(=S)N1c1ccc(O)cc1,57.7% (inactive),-2%
Cc1nc2c(C(=O)NCCc3ccccc3)c[nH]n2c(=O)c1Cl,5.3% (inactive),–
CC(NCCc1ccc(S(N)(=O)=O)cc1)C(=O)NCCc1ccc(F)cc1 (configuration not stated),0.6% (inactive),–

Structure (SMILES),inhibition (at 20 µM),inhibition [1]
COC(=O)c1cccc(Cn2nnc3ccccc3c2=O)c1,0.9% (inactive),–
Cc1ccc(/C=C2\SC(=S)N(Cc3ccccc3)C2=O)o1,-3.6% (inactive),–
Cn1cccc1CC(=O)N/N=C\c1ccccc1,-0.6% (inactive),–
CCn1ncc(Cl)c1C(=O)Nc1cc([N+](=O)[O-])ccc1OC,0.4% (inactive),–
CC1=C(C#N)c2nc(N)c(C#N)c(C)c2/C1=C\c1ccc(OCC(=O)O)c(Cl)c1,28% (inactive),–
CC(=O)NN1C(=O)c2ccccc2NC1c1ccc(N(C)C)cc1 (configuration not stated),-0.9% (inactive),–
CCCN1C(=O)/C(=C/c2ccco2)SC1=Nc1ccc(OC)cc1,13.2% (inactive),–
CSCc1ccc(C(=O)NC2CC(C)(C)Cc3c2cnn3-c2ccc(F)cc2)o1 (configuration not stated),1.2% (inactive),–
Cc1ccc(/C=C(\C#N)C(=O)Nc2cccc3ncccc23)o1,77.8% (active),–
Cc1ccc(C)c2[nH]c(=O)c(CN(Cc3nnnn3C3CCCCC3)CC3CCCO3)cc12 (configuration not stated),-0.9% (inactive),–
CCC(=O)Oc1ccc2c(C)cc(=O)oc2c1C(=O)c1ccccc1,1.8% (inactive),–
O=C1N=C(N2CCCC2C(=O)O)S/C1=C\c1ccco1 (configuration not stated),52.2% (active),–
O=C(O)C(Cc1ccccc1)n1cccc1 (configuration not stated),1.2% (inactive),–
O=C(CCCN1C(=O)/C(=C/c2ccco2)SC1=S)Nc1ccccc1C(=O)O,67.2% (inactive),29.8%
CCOC(=O)C1=C(C)C2C3C(=O)N(c4cc(C)ccc4C)C(=O)C3C1(C)C1C(=O)N(c3cc(C)ccc3C)C(=O)C21 (configuration not stated),-0.1% (inactive),–
Cc1ccc2c(c1)c(N=O)c(O)n2Cc1ccc(Cl)cc1,-0.1% (inactive),–
COc1cc(N=Cc2c(O)c3ccccc3oc2=O)c(OC)cc1Cl,73.9% (active),196%
COc1ccc(-c2cc(-c3ccco3)[nH]c(=O)c2C#N)cc1OC,40.7% (inactive),–
CC1=CC(=C(C#N)c2nc3ccccc3s2)C=C(C)N1c1ccc(F)cc1F,22.6% (inactive),–
CC(C)(C)NC(=O)NC(=O)COC(=O)c1ccco1,1.7% (inactive),–
COc1cccc(/C=C2/C(=O)NN(c3ccccc3)C2=O)c1,15.8% (inactive),–
CC1(C)CC(=O)C2=C(C1)N(c1ccc(F)cc1)C(=O)C2(NC(=O)c1ccccc1)C(F)(F)F (configuration not stated),-0.9% (inactive),–
O=C1C(=Cc2cccn2-c2ccc(O)cc2)C(=O)c2ccccc21,63.1% (active),70.3%
CN(C(=O)COC(=O)CNC(=O)c1ccccc1Cl)c1ccccc1,-0.3% (inactive),–

Structure (SMILES),inhibition (at 20 µM),inhibition [1]
CCOC(=O)C1=C(O)/C(=C/c2cc(OC)c(O)c(OC)c2)SC1=Nc1ccc(OC)cc1,32.3% (inactive),–
COc1cc2ccccc2cc1C(=O)NC(=S)Nc1ccc(C(=O)O)cc1,53.8% (inactive),2.1%
COc1cc(OC)cc(C(=O)N2CCN(C(=O)c3ccc(-c4ccccc4)cc3)CC2)c1,-0.7% (inactive),–
Cc1cccc(C)c1OCc1cc(C(=O)NCc2ccc(Cl)s2)no1,0.7% (inactive),–
COC(=O)c1nn(-c2ccccc2)c(Sc2ccc(OC)cc2)c1/C=N/O,2.7% (inactive),–
CCOC(=O)N/N=C/c1ccc(OCCSc2ccc(Cl)cc2)c(OC)c1,6.5% (inactive),–
C[C@H](NC(=O)c1nc[nH]c1C(=O)NC(c1ccccc1)c1ccccc1)C(=O)OCc1ccccc1,2.7% (inactive),–
CCCN1CCc2c(sc(NC(=S)NC(=O)c3ccccc3)c2C#N)C1,78.4% (active),–
CCc1c(-c2ccccc2)nc2sc3c(c2c1N)CCCC3,0.7% (inactive),–
CNC(=S)N1CCN(S(=O)(=O)c2ccc3ccccc3c2)CC1,-0.9% (inactive),–
COc1ccc(NC(=S)N(Cc2cccnc2)Cc2ccco2)cc1,-0.6% (inactive),–
O=C(COC(=O)c1cc[n+]([O-])cc1)Nc1ccc(SC(F)F)cc1,2.4% (inactive),–
O=C1/C(=C/c2ccco2)Oc2c1ccc(O)c2CN1CCCCC1,58.1% (active),–
N#C/C(=N\Nc1ccc(S(=O)(=O)N2CCc3ccccc32)cc1)C(N)=S,51.3% (active),–
CCOc1cc(/C=C2\SC(=Nc3ccccc3)N(c3ccccc3)C2=O)ccc1OCC(=O)O,58.9% (active),–
c1ccc2sc(NC3=NCN(CC4CCCO4)CN3)nc2c1 (configuration not stated),1.1% (inactive),–
CN(C)/C=C/C(=O)c1ccc(S(=O)(=O)c2ccccc2)cc1,2.7% (inactive),–
Clc1ccccc1Cn1c(/C=C/c2ccco2)nc2ccccc21,54.5% (inactive),0.3%
CC1C/C(=C/c2ccco2)C(=O)/C(=C/c2ccco2)C1 (configuration not stated),61.3% (active),–
CSCC(C)N1CCC(Oc2cccc(C(=O)NCc3ccccn3)c2)CC1 (configuration not stated),17% (inactive),–
Cc1ccc(S(=O)(=O)CCSc2cccc(C(=O)O)c2)cc1,0.9% (inactive),–
O=C(O)CCCN1C(=O)/C(=C/C=C/c2ccco2)SC1=S,55.6% (inactive),27.4%
CCOC(=O)Cn1c(=N)n(CCOc2ccc(F)cc2)c2ccccc21,0% (inactive),–
Cc1ccc(NC(=O)/C=C/c2ccco2)nc1,56.5% (active),–

Structure (SMILES),inhibition (at 20 µM),inhibition [1]
COc1cccc(Nc2nc3ccccc3nc2NS(=O)(=O)c2cccs2)c1,69.4% (inactive),30.8%
Cc1ccc(C)n1-c1ccc(C(=O)O)cc1,-0.4% (inactive),–
Oc1[nH]c2ccccc2c1N=Nc1ccc(F)cc1,150% (inactive),–
Cc1ccc2[nH]cc(/C=C/c3cc[n+](C)cc3)c2c1,160% (inactive),–
COc1ccc(Cl)cc1Nc1nc(C)nc2c1nnn2Cc1ccccc1,-1% (inactive),–
COc1ccc2nc3cc(Cl)ccc3c(Nc3cc(C(C)C)c(O)cc3C)c2c1,-5.4% (inactive),–
O=Cc1c(Sc2ccccc2)nc2ccccn2c1=O,2.6% (inactive),–
CCN1CCN(Cc2c(O)ccc3c2O/C(=C\C=C\c2ccccc2OC)C3=O)CC1,149% (inactive),–
COc1cc(/C=C2/SC(=O)N(Cc3ccccc3)C2=O)ccc1OCc1ccncc1,-4.2% (inactive),–
CC(C(=O)N(C)C1CCS(=O)(=O)C1)N1C(=O)/C(=C/c2ccco2)SC1=S (configuration not stated),24.8% (inactive),–
O=C(CCCc1ccccc1)Nc1ccccn1,-1.4% (inactive),–
O=C(/C=C/c1ccco1)Nc1cc(Cl)ccc1C(=O)O,74.9% (active),–
CC(C(=O)Nc1ccc(C(=O)O)c(O)c1)N1C(=O)/C(=C\c2ccco2)SC1=S (configuration not stated),78.3% (active),–
O=C(Nc1ccccc1)c1ccc(NCC2CCCO2)c(S(=O)(=O)N2CCOCC2)c1 (configuration not stated),-0.2% (inactive),–
CCOC(=O)CC1C(=O)NCCN1c1nc2ccc(C)cn2c(=O)c1/C=C1\SC(=S)N(CC(C)C)C1=O (configuration not stated),109% (active),147%
N#CC1=C(N)n2c(s/c(=C\c3ccco3)c2=O)=C(C#N)C1c1ccco1 (configuration not stated),26% (inactive),–
CCOC(=O)C1(Cc2ccccc2)CCCN(Cc2cnn(CC)c2)C1 (configuration not stated),-1.6% (inactive),–
O=C(CCCN1C(=O)/C(=C/c2ccco2)SC1=S)Nc1cccc(C(=O)O)c1,59.9% (inactive),12.3%
COc1cc(/C=C(\C#N)c2nc3ccc(C)cc3[nH]2)c([N+](=O)[O-])cc1OC,-2.7% (inactive),–
Cc1ccc(/C=C2\SC(=S)N(C3CCS(=O)(=O)C3)C2=O)o1 (configuration not stated),25.1% (inactive),–
CCN(CC(=O)Nc1c(F)cccc1F)C(=O)c1ccccc1F,0.4% (inactive),–
CCN1C(=O)/C(=C/N2CCc3ccccc32)SC1=S,112% (active),63%

# Source: PubChem BioAssay AID1986 (Sanford-Burnham Center for Chemical Genomics, 2009)
